Only some compounds are listed: those with a hit (about 21% of all), similar ones and a draw of the others.
Pf growth 96h – P. falciparum growth inhibition at 96 hour, primary screen for plastid delayed-death inhibitors | actives 6.9% (n = 320,000) | Potency, µM (top dose mostly 28.7 µM), inactives show top-dose activity change, negative = inhibition, hits mostly inhibitors | P. falciparum luciferase reporter growth, 96 h; further: potency means the concentration at half of the fitted maximal effect; on the % scale 0 is the no-effect control and ±100 the full control effect
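Delayed-death screen, second-generation endpoint: infected erythrocytes, 2% hematocrit, 0.05% parasitemia final; 96 hours at 37 C, 5% CO2; luciferase detection reagent; luminescence decrease equals reduced growth.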
Cycloheximide cs – counter-screen hit for Shiga toxin inhibitors, cycloheximide; AID 2314; cell reporter, cycloheximide protein synthesis inhibition counterscreen; actives 12% (n = 300,000); max response, %; in the data active means max response mostly above about 13%, no sharp cut-off; inactive means mostly below about 14%; further: read at 38.3 µM for the half of the compounds with a filed dose; 0% is about no effect
Pf growth 48h – inhibits P. falciparum growth in the first generation, 48 h; P. falciparum luciferase growth in erythrocytes, 48 h; Potency, µM (doses to about 28.7 µM), for inactives: top-dose activity change, negative = inhibition, most hits filed as inhibitors; AID 504832; actives 5.9% (n = 310,000); further: potency means the concentration at half of the fitted maximal effect; on the % scale 0 is the no-effect control and ±100 the full control effect
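Here the parasites carry a stable luciferase gene and grow inside erythrocytes in Albumax-based RPMI medium with compound for one erythrocytic cycle. Activity is scored as loss of luminescent signal.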
NS1 function inh – blocks influenza NS1 protein function; Potency, µM (highest dose often 46.1 µM), without a hit: at the top dose activity, positive = more growth; actives 0.4% (n = 270,000); AID 2326; calls by dose curve; further: potency means the concentration at half of the fitted maximal effect; actives are rising curves; nearly all actives have a fitted effect of over 50% in size
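OD600 was taken as the measure of yeast growth restored by compound in an NS1-expressing S. cerevisiae strain. Cells had been washed out of glucose medium and diluted 1:100 into galactose -URA medium, pH 6.0.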
Shiga toxin inh – blocks Shiga toxin action in Vero cells; actives 9.2% (n = 290,000); AID 2315; Vero cells, Shiga toxin protein synthesis inhibition reporter; inhibition, % at 38.7 µM; in the data active means inhibition mostly above about 28%, no sharp cut-off; inactive means mostly below about 43%; further: 0% is about no effect
* hit, by the source's call; ? = inconclusive; · = no result given; [ ] = another dose, or the depositor's remark. Unless noted, the call rests on the fitted dose curve; in most records, active means well fitted inhibition curve with a large enough effect; inconclusive means small, poorly fitted or top-dose-only effect, or another doubt; inactive means no such curve, though single readings can be large or run the other way.

SMILES	Pf growth 96h	Cycloheximide cs	Pf growth 48h	NS1 function inh	Shiga toxin inh
O=C1c2ccccc2C(=O)N1CCc1csc(-c2ccccc2)n1	46%	18*	38%	-16%	36*
COc1ccc(-c2cc3ccccc3cn2)cc1	314%	·	160%	·	·
COc1ccc(Cl)cc1NC(=O)C(C)NC(c1ccccc1)c1ccccc1 (configuration not stated)	2.9µM*	-1	13µM*	-7%	-25
CC(C)C(c1nnnn1C(C)(C)C)N1CCC(Cc2ccccc2)CC1 (configuration not stated)	51%	-5	9.3µM*	?	-9
O=C(Nc1cccc2ccccc12)c1cnccn1	·	31*	116%	-3%	62*
COC(=O)c1c(SCc2ccc(C#N)cc2)nc(=O)[nH]c1C	14%	-2	0%	-6%	-14
Cc1cc(CC(C)C)n(-c2nc3ccccc3c(=O)n2OCc2ccccc2)n1	12µM*	31*	?	-46%	45
CC[Si](CC)(CC)O[C@H]([C@@H](C)COCOC)[C@@H](C)COCc1ccc(OC)cc1	·	-1	·	·	27
COC(=O)c1ccc(-c2nc(O)c3cnccn23)cc1	·	-5	5%	-6%	14
COCC(C)n1c(SCC(=O)N2CC(=O)Nc3ccccc32)nc2ccccc2c1=O (configuration not stated)	?	·	13µM*	·	·
CSc1nnc(-c2cnccn2)n1CCCN1CCCC1=O	7.4µM*	-4	0%	-7%	3
CCn1c(SCC(=O)c2cccs2)nnc1-c1ccco1	-10%	39*	39%	-48%	87*
CCOc1ccc2[nH]c3c(NCCO)ncnc3c2c1	12%	20*	11%	-1%	36
CCOc1ccc(CNC(=O)C2CCCN(S(=O)(=O)N3CC(C)CC(C)C3)C2)cc1OC (configuration not stated)	16%	-2	-9%	-7%	-6
Cn1c(=O)c2c(nc(SCC(=O)N3c4ccccc4CCc4ccccc43)n2C)n(C)c1=O	?	-1	?	-13%	15
Cc1cc2c3c(c1C)C1(C(=O)N3C(C)(C)CC2C)C(C#N)=C(N)Oc2n[nH]c(C)c21 (configuration not stated)	12%	-3	?	-90%	-13
O=C(CSc1ncn[nH]1)CSc1ncn[nH]1	6%	-5	?	·	-18
Cc1cccc(Cn2nc(-n3cccc3)c3c(C)cc(C)nc32)c1	?	9	0%	·	23
CC(OC(=O)/C=C/c1ccccc1Cl)C(=O)NC1CCCCC1C (configuration not stated)	94%	·	-26%	·	·
O=C(COC(=O)c1ccccc1C(=O)N1CCN(c2ccccc2)CC1)Nc1ccc(F)cc1	·	7	-9%	-4%	-9
O=C(N/N=C/c1ccccc1O)C1(O)c2ccccc2-c2ccccc21	67%	4	?	0%	-6
Cc1ccccc1Cn1ccc(NC(=O)c2cc3ncc(Br)cn3n2)n1	?	-1	-15%	-2%	-6
Cc1ccc(OCc2nnc(NC(=O)c3ccco3)s2)cc1	5%	-2	·	-34%	-19
CCN(CC)c1ccc(/C=N/NC(=O)c2ccc3nc[nH]c3c2)cc1	-20%	-2	?	1%	11
CC(C)(C)C(CCl)C(=O)NN=C(c1ccccc1)c1ccccc1 (configuration not stated)	39%	·	-10%	·	·
SMILES	Pf growth 96h	Cycloheximide cs	Pf growth 48h	NS1 function inh	Shiga toxin inh
CCn1cc(C(=O)N2CCc3ccccc32)c(=O)c2cc(S(=O)(=O)N(C)C3CCCCC3)ccc21	?	-5	12µM*	?	-10
COc1nc(C)ccc1-c1noc(-c2cccs2)n1	65%	58*	52%	-3%	140*
O=C(NCCCn1ccnc1)c1cn(-c2ccccc2)nc1-c1ccc(F)cc1	7%	-5	?	2%	-7
CN(Cc1cn(Cc2ccccc2)nc1-c1ccc2c(c1)OCO2)Cc1nccn1C	15µM*	7	?	-1%	-8
CC(=O)c1ccc(NC(=O)c2cccc(N3C(=O)c4ccccc4C3=O)c2)cc1	46%	4	13%	5%	-10
Cc1ccc(NC(=O)c2cc(-c3ccccc3O)n[nH]2)cc1Cl	?	7	?	2%	18
CCC(Sc1nc2cc(OC)c(OC)cc2c2nc(C)nn12)C(=O)NCc1ccco1 (configuration not stated)	·	·	·	18%	·
COc1cc2c(cc1NC(=S)NC(=O)c1c(OC)cccc1OC)oc1ccccc12	3.7µM*	-1	4.1µM*	10%	-6
COc1cc2ccccc2cc1C(=O)N1CCCC1	-14%	-3	107%	-6%	-16
Cc1nn(-c2ccccc2)c(N)c1C(c1ccc(C(C)C)cc1)c1c(C)nn(-c2ccccc2)c1N	0%	-1	10µM*	24%	1
COc1ccc(C(=O)Nc2ccc(N3CCCCC3)cc2)cc1Br	57%	37*	116%	9%	66*
O=C1NC(c2ccccc2)(C(F)(F)F)C(=O)N1Cc1cccnc1 (configuration not stated)	?	47*	26%	-9%	96*
CC(=O)c1cccc(-n2nnnc2SCC(=O)Nc2cccc(NC(=O)c3ccco3)c2)c1	13%	-3	?	-10%	-4
Cc1ccc(C(N)=Nc2ccccc2)cc1	70%	16*	47%	-8%	46
COc1cc(O)c(C(CCN2CCOCC2)c2ccc(N(C)C)cc2)c(OC)c1 (configuration not stated)	7.4µM*	-7	4.7µM*	-11%	2
CCn1c(SCC(=O)c2ccccc2)nnc1-c1cccs1	63%	66*	116%	-19%	77*
Cc1ccccc1COC(=O)c1nn(-c2ccccc2)nc1N	?	32*	-2%	·	54*
c1cncc(-c2nc3ccccc3s2)c1	130%	39*	64%	0%	112*
C/C(=N\NC(=O)c1ccccc1O)C1CC1	1%	19	7%	-15%	66*
CCCCN(CC)CCCNC(=O)c1ccc2c(c1)N(CC)C(=O)c1ccccc1S2(=O)=O	-3%	-4	-2%[0.00184 µM]	1%	-2
Cc1ncc([N+](=O)[O-])n1CCOC(=O)NC(NCc1ccccc1)C(Cl)(Cl)Cl (configuration not stated)	0.33µM*	-2	8.3µM*	9%	-16
CCC1CCCCN1CCCNC(=O)c1c(O)nc2ccccn2c1=O (configuration not stated)	?	-4	8%	-11%	-11
CN(C)c1ccc(N=Nc2ccccc2Br)cc1	441%	38*	98%	-3%	37*

Screening results as filed in PubChem BioAssay.
